Test results published in PubChem BioAssay (NCI).
This is part of a sample that, as a whole, favours compounds with a hit. Of some 83,000 tested, about 20% had one in any assay.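 A percent growth of 40 corresponds to 60% growth inhibition; 0 means no net growth; -100 means all cells died. Active threshold: below 10.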 Values without a mark were called inactive. Active and inactive are the calls of the source.

Assays:
Assay in all cases: NCI-60 one-dose screen, 48 h (100 = growth as untreated, 0 = no growth, -100 = all killed)
Conditions in all cases: 10 µM unless noted
DU-145 prostate = tested on: DU-145 prostate
K-562 leukemia = tested on: K-562 leukemia
MALME-3M melanoma = tested on: MALME-3M melanoma
MDA-MB-231 breast = tested on: MDA-MB-231 breast
RXF 393 renal = tested on: RXF 393 renal
SF-268 CNS = tested on: SF-268 CNS
SF-295 CNS = tested on: SF-295 CNS
SF-539 CNS = tested on: SF-539 CNS
UACC-257 melanoma = tested on: UACC-257 melanoma
M14 melanoma = tested on: M14 melanoma
HCT-15 colon = tested on: HCT-15 colon
HT29 colon = tested on: HT29 colon
SNB-75 CNS = tested on: SNB-75 CNS
SNB-19 CNS = tested on: SNB-19 CNS
U251 CNS = tested on: U251 CNS
PC-3 prostate = tested on: PC-3 prostate
SK-MEL-5 melanoma = tested on: SK-MEL-5 melanoma
UACC-62 melanoma = tested on: UACC-62 melanoma
LOX IMVI melanoma = tested on: LOX IMVI melanoma
SK-MEL-28 melanoma = tested on: SK-MEL-28 melanoma

SMILES | growth (DU-145 prostate) | growth (K-562 leukemia) | growth (MALME-3M melanoma) | growth (MDA-MB-231 breast) | growth (RXF 393 renal) | growth (SF-268 CNS) | growth (SF-295 CNS) | growth (SF-539 CNS) | growth (UACC-257 melanoma) | growth (M14 melanoma) | growth (HCT-15 colon) | growth (HT29 colon) | growth (SNB-75 CNS) | growth (SNB-19 CNS) | growth (U251 CNS) | growth (PC-3 prostate) | growth (SK-MEL-5 melanoma) | growth (UACC-62 melanoma) | growth (LOX IMVI melanoma) | growth (SK-MEL-28 melanoma)
CN1CCN(c2ccc(Nc3nc(NCCCNS(=O)(=O)c4cccc5ccccc45)c4sccc4n3)cc2)CC1 | -6.73% (active) | 5.72% (active) | -91.6% (active) | -29% (active) | -87.1% (active) | -24.1% (active) | -71.8% (active) | -92.1% (active) | -89% (active) | -81.9% (active) | -32.8% (active) | -62.1% (active) | -36.9% (active) | 35.7% | -74.4% (active) | 29.1% | -95.3% (active) | -61% (active) | -85.2% (active) | -80.9% (active)
O=C(CSc1nnc(-c2ccc(Cl)cc2)n1-c1ccccc1)Nc1cccc(F)c1 | 58.1% | 48% | 52.7% | 27% | 25.6% | 56.2% | 9.38% (active) | -1.04% (active) | 85.9% | 62.9% | 67.8% | 48.1% | -14.1% (active) | 48.3% | 14.1% | 62.1% | 87.9% | 93.5% | 0.1% (active) | 78%
CC(=C(c1ccc(OCCCN(C)C)cc1)c1ccc(OCCCN(C)C)cc1)c1ccc(Cl)cc1 | 98% | -13.5% (active) | 85.8% | 95.4% | 80.6% | 91.7% | 95.2% | 81.7% | 100% | 92.7% | 41.6% | 45.7% | 75.8% | 92.9% | 92.1% | 87.5% | 98.5% | 101% | 76.6% | 99.2%
NC(=S)n1c(=O)n(-c2cccc(C(F)(F)F)c2)c(=O)c2cc(-c3ccc(F)cc3F)ccc21 | 24.5% | 8.79% (active) | -17.5% (active) | -11.3% (active) | 0.891% (active) | 13.3% | -12% (active) | 17.2% | -7.03% (active) | 14.5% | 9.27% (active) | 37.4% | -24.9% (active) | 15.6% | 9.68% (active) | 0.986% (active) | -57.3% (active) | -3.3% (active) | -46.5% (active) | 23%
C/C(=C(\c1ccc(O)cc1)c1ccc(OCCN2CCCCCC2)cc1)c1ccc(Cl)cc1 | -86.4% (active) | 5.91% (active) | -80.3% (active) | -85% (active) | -87.4% (active) | -62.5% (active) | -93.7% (active) | -91.8% (active) | -81.8% (active) | -86.5% (active) | -88.7% (active) | -72.8% (active) | -77.9% (active) | -20.6% (active) | -81.1% (active) | -69.9% (active) | -96% (active) | -85.1% (active) | -95.4% (active) | -84.1% (active)
CC1=C(C)C(=O)C(Nc2ccc(C)c(C)c2)=C(Br)C1=O | 109% | -2.41% (active) | 114% | 65.1% | 87.9% | 98.4% | 92.9% | 98.9% | 98.5% | 96.5% | 92.3% | 107% | 73.2% | 97.4% | 102% | 85% | 89.1% | 96.4% | -54.6% (active) | 111%
C1=CC(c2nn3c(-c4ccccc4)nnc3s2)=Cc2ccccc2O1 | 84.8% | 43.5% | 74.1% | 78.3% | 22.7% | 77.8% | 97.9% | 71.7% | 67.8% | 65% | 23.5% | 82.1% | 78.3% | 74.9% | 84.9% | 80.5% | 95.6% | 74% | -24.4% (active) | 30.6%
COc1cc2oc(-c3cccc(NC(=O)[C@@H](N)C(C)C)c3)cc(=O)c2c(OC)c1OC | 105% | 105% | 110% | 99.2% | 107% | 107% | 96.7% | 95.9% | 108% | 111% | 97.9% | 107% | 124% | 95.4% | 92.3% | 106% | 99.1% | 91.3% | 94.4% | 111%
O=C(CSc1nc2ccccc2c(=O)n1-c1ccccc1)N/N=C/c1ccc(Oc2ccc(Br)cc2)cc1 | 38.3% | 62.5% | 54.9% | 50.9% | 62.2% | 84.3% | 83.7% | 68.7% | 93.7% | 56.3% | 63.7% | 38.2% | 57.8% | 39.9% | 21.5% | 71.8% | 59.1% | 68.8% | 21% | 70.9%
CCCCOc1ccc(S(=O)(=O)N2CCN(c3nc(C)cc(N4CCOCC4)n3)CC2)cc1 | 16.6% | 44.3% | 107% | 3.79% (active) | 85% | 3.91% (active) | -22.5% (active) | 75.9% | -47.2% (active) | -15.9% (active) | 5.32% (active) | -35.5% (active) | 2.51% (active) | 62.6% | 18.8% | 36.4% | 84% | -23.6% (active) | -71.5% (active) | -2.33% (active)
CC(C)(C)OC(=O)Nc1ccc(-c2cccc(Oc3ccc4nnc(Cl)n4n3)c2)cc1 | 82.7% | 31.2% | 106% | 83.8% | 89.8% | 104% | 84.1% | 92.7% | 87.1% | 65.9% | 65% | 84.7% | 126% | 94.9% | 91.2% | 51.1% | 19.5% | 63.6% | 82.9% | 96.9%
NS(=O)(=O)c1cccc(Nc2nc(SCC(=O)c3ccc(Cl)cc3)nc3c2CCC3)c1 | 97.6% | 90.2% | 96.4% | 92.5% | 82.2% | 82.8% | 93.1% | 88.3% | 104% | 101% | 96.7% | 109% | 87% | 62.5% | 63.9% | 93.9% | 94.9% | 97.1% | 86.2% | 104%
COc1ccc2c(c1)c(/C=N/Nc1ccnc3cc(Cl)ccc13)cn2C | -93.3% (active) | -48.1% (active) | -77.2% (active) | -82.8% (active) | -81.1% (active) | -67.1% (active) | -84.4% (active) | -82.9% (active) | -84.2% (active) | -72% (active) | -85.3% (active) | -44.8% (active) | -91.2% (active) | -68.1% (active) | -80.1% (active) | -83.8% (active) | -95% (active) | -57.7% (active) | -78.7% (active) | -85.2% (active)
CCOC(=O)c1c(NC(=O)c2ccc(C(F)(F)F)cc2)sc2c(CN3CCN(C)CC3)c(O)ccc12 | -39.1% (active) | -57.5% (active) | -56.9% (active) | -43.3% (active) | -86% (active) | -49.5% (active) | -58% (active) | -89.7% (active) | -13.5% (active) | -26.1% (active) | -72.9% (active) | -52.1% (active) | 63.8% | -27.3% (active) | -88% (active) | -79% (active) | 64.4% | 28.8% | -93.1% (active) | -82.3% (active)
Cn1cc(-c2nc(N)nnc2-c2c[nH]c3ccc(Br)cc23)c2cc(F)ccc21 | 96.4% | 56.4% | 94.2% | 90.2% | 93.6% | 86.9% | 106% | 95.1% | 109% | 102% | 77.2% | 104% | 79.9% | 88% | 97.8% | 87.2% | 91.5% | 91.7% | 92.3% | 101%
